Source: PubChem BioAssay AID362 (NMMLSC, 2006)
About 60 (1%) of roughly 4,300 compounds were called active.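 How the source made its calls: active means inhibition of labelled peptide binding to the formyl peptide receptor of at least 65%; inactive means the rest.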 Only a selection was taken, and actives are over-represented in it overall.

Biological target: fMet-Leu-Phe receptor (Homo sapiens) (UniProt P21462)
Test: FPR binders displacing fluorescent formyl peptide, primary screen, U937-FPR cells, fMLFK-FITC, flow cytometry (AID 362);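 on inhibition: plate controls were buffer control wells for no effect and unlabeled fMLFF blocking peptide for full effect; higher means less cell fluorescence so more probe displaced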
Conditions: fMLFK-FITC displacement; hits give high values, concentration not given here

fMet-Leu-Phe receptor (Homo sapiens), sequence (P21462 whole entry, looked up): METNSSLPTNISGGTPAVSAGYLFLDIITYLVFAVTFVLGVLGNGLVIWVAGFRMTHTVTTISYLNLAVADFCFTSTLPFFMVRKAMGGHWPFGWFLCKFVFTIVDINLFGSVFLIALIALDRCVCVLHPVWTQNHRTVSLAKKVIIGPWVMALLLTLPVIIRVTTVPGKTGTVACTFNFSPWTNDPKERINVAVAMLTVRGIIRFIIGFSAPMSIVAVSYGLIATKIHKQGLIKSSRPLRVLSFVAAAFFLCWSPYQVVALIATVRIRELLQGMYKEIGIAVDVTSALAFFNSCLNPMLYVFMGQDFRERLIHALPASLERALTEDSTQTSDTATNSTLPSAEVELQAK

Row | SMILES | inhibition
1 | CCC(C)C(NC(=O)C(CC(=O)OCc1ccccc1)NC(=O)OC(C)(C)C)C(=O)NC(Cc1ccccc1)C(N)=O (stereo unspecified) | inactive
2 | CCCc1ccc(Oc2c(C(F)(F)F)oc3cc(OC(C)=O)ccc3c2=O)cc1 | 46.4% (inactive)
3 | COc1c(O)ccc(C2Nc3ccc4ccccc4c3C3=C2C(=O)CC(C)(C)C3)c1[N+](=O)[O-] (stereo unspecified) | 15.3% (inactive)
4 | CCc1cc2c(=O)c(Oc3ccccc3)c(C(F)(F)F)oc2cc1OC(C)=O | 121% (active)
5 | CC1=C(C)CS(=Nc2ccccc2[N+](=O)[O-])N(S(=O)(=O)c2ccccc2)C1 (stereo unspecified) | inactive
6 | CCN(CC)CCOC(=O)NCC1CC(C(C)=O)C1(C)C (stereo unspecified) | 8.3% (inactive)
7 | COc1ccc(C2/C(=C(/O)c3ccc(C)cc3)C(=O)C(=O)N2CC(C)C)c(OC)c1 (stereo unspecified) | 52.9% (inactive)
8 | CCOC(=O)C1CCN(C(=O)c2cn(CC(C)C)c(=O)c3cc(OC)c(OC)cc23)CC1 | 11.2% (inactive)
9 | CCN(CCCNC(=O)Cn1cnc2sc(C)c(S(=O)(=O)N3CCC(C)CC3)c2c1=O)c1cccc(C)c1 | inactive
10 | O=C1c2cccc3cccc(c23)C(=O)N1CC1CCN(C(=O)C23CC4CC(CC(C4)C2)C3)CC1 | inactive
11 | COc1cccc(C(=O)Oc2ccc(C3C4=C(CC(C)(C)CC4=O)OC4=C3C(=O)CC(C)(C)C4)cc2OC)c1 | inactive
12 | COc1ccc(N2C3=C(C(=O)CC(C)(C)C3)C(c3ccc(F)cc3)C3=C2CC(C)(C)CC3=O)c(OC)c1 | inactive
13 | N#CCCN(C(=O)c1cc(Cl)ccc1NS(=O)(=O)c1cccc2nsnc12)C1CCCCC1 | 73% (active)
14 | O=C(O)c1cccc(N2C(=O)C3C4CCC(C4)C3C2=O)c1 (stereo unspecified) | 31.6% (inactive)
15 | O=S(=O)(NC1CCCC1)c1cccc2nsnc12 | inactive
16 | COC(=O)c1c(-c2cc(C)ccc2C)csc1NC(=O)C1CCCCC1C(=O)O (stereo unspecified) | 40.4% (inactive)
17 | CN(C)c1ccc(C(c2cc(C(C)(C)C)c(O)c(C(C)(C)C)c2)N2CCOCC2)cc1 (stereo unspecified) | 29.2% (inactive)
18 | CCCc1cc2c(=O)c(-c3cc4ccccc4o3)coc2cc1OC(C)=O | 33.7% (inactive)
19 | COc1cc(C2C3=C(CC(C)(C)CC3=O)OC3=C2C(=O)CC(C)(C)C3)ccc1OC(=O)c1cccc(C)c1 | 12.3% (inactive)
20 | CCOC(=O)c1c(-c2ccc(C)cc2C)csc1NC(=O)C1CCCCC1C(=O)O (stereo unspecified) | 94.2% (active)
21 | O=C(CSc1nc(-c2ccccc2)nc2c1CCCC2)N1CCOCC1 | inactive
22 | CCOCCOC(=O)C1=C(C)NC2=C(C(=O)C(C(=O)OC)C(C)C2)C1c1ccc(N(C)C)cc1 (stereo unspecified) | 31.5% (inactive)
23 | COc1cc2c(C(=O)N(C)c3cccc(C(F)(F)F)c3)cn(CC(C)C)c(=O)c2cc1OC | inactive

Row | SMILES | inhibition
24 | CCCc1cc(=O)oc2cc(OC(C)=O)cc(OC(C)=O)c12 | 77.3% (active)
25 | O=C(CCCN1C(=O)c2cccc3cccc(c23)C1=O)N1CCC(CN2C(=O)c3cccc4cccc(c34)C2=O)CC1 | inactive
26 | O=C(C1CCC(CNS(=O)(=O)c2ccc(Br)s2)CC1)N1CCC(Cc2ccccc2)CC1 (stereo unspecified) | inactive
27 | CCC(C)(C)C1CCc2c(sc(NC(=O)C3CCCCC3C(=O)O)c2C(=O)OC)C1 (stereo unspecified) | 80.5% (active)
28 | CN1C(=O)NC(c2cccc([N+](=O)[O-])c2)C2=C1CC(C)(C)CC2=O (stereo unspecified) | inactive
29 | CCCOC(=O)c1c(NC(=O)C2CCCCC2C(=O)O)sc2c1CCC2 (stereo unspecified) | 47.3% (inactive)
30 | CCCc1cc2c(=O)c(-c3ccc(C(=O)OCC)o3)c(C(=O)OCC)oc2cc1OC | 7.1% (inactive)
31 | CC(=O)N1c2ccc(S(=O)(=O)N(CC(C)C)CC(C)C)cc2CC1C (stereo unspecified) | inactive
32 | COC(=O)c1c(-c2ccc(F)cc2)csc1NC(=O)C1CCCCC1C(=O)O (stereo unspecified) | 72.4% (active)
33 | CCOc1ccc2c(=O)c(Oc3ccccc3)c(C(F)(F)F)oc2c1 | inactive
34 | COc1cc(C2C(C(=O)OC3CCCCCC3)=C(C)NC3=C2C(=O)CCC3)cc([N+](=O)[O-])c1O (stereo unspecified) | 69.7% (active)
35 | CCCCN(C)Cc1c(O)ccc2c(=O)c(-c3ccccc3OC)c(C(F)(F)F)oc12 | 3.4% (inactive)
36 | COc1cccc(C(=O)Oc2ccc(C(C3=C(O)CC(C)(C)CC3=O)C3=C(O)CC(C)(C)CC3=O)cc2OC)c1 | 86.9% (active)
37 | CCOc1cc2c(C(=O)N3CCN(c4ccccn4)CC3)cn(CC(C)C)c(=O)c2cc1OCC | 3.9% (inactive)
38 | CCCCCCc1cc2c3c(c(=O)oc2cc1OCC(C)=O)CCC3 | 5.4% (inactive)
39 | CCCc1cc(=O)oc2cc(OCC(=O)OCC)cc(OCC(=O)OCC)c12 | inactive
40 | CCCc1cc2c(=O)c(-c3nc4ccccc4s3)c(C)oc2cc1OC(C)=O | inactive
41 | Cc1ccc(C(=O)C2=C(N)OC3=C(C(=O)CC(C)(C)C3)C2c2ccccc2Cl)cc1 (stereo unspecified) | inactive
42 | COc1cc(C(C2C(=O)CC(C)(C)CC2=O)C2C(=O)CC(C)(C)CC2=O)ccc1O | 19.2% (inactive)
43 | O=C(O)CSc1nc(-c2ccccc2)nc2c1CCCC2 | inactive
44 | CCOC(=O)C1C(c2cccc([N+](=O)[O-])c2)NC(=O)NC1(O)C(F)(F)F (stereo unspecified) | inactive
45 | CCOc1ccccc1C(=O)NC1(C(F)(F)F)C(=O)Nc2c1c(=O)[nH]c(=O)n2-c1ccc(F)cc1 (stereo unspecified) | 75.2% (active)
46 | CC1CC(C)CN(C(=O)c2cn(C3CCCC3)c(=O)c3c2c2ccccc2n3C)C1 (stereo unspecified) | inactive

Row | SMILES | inhibition
47 | CCOc1ccc2c(c1)C(C)=CC(C)(C)N2C(=O)C(C)N1C(=O)c2ccccc2C1=O (stereo unspecified) | inactive
48 | COc1ccc(C(C2C(=O)CC(C)(C)CC2=O)C2C(=O)CC(C)(C)CC2=O)cc1OC | 24.6% (inactive)
49 | CCN(C(=O)c1ccc(F)cc1)c1ccc(C(O)(C(=O)OC)C(F)(F)F)cc1 (stereo unspecified) | inactive
50 | COc1cc(C2C(C(=O)OC3CCCC3)=C(C)NC3=C2C(=O)CC(c2ccc(Cl)cc2)C3)ccc1OC(C)=O (stereo unspecified) | 8.8% (inactive)
51 | CCOC(=O)C(CC)Oc1ccc2c3c(c(=O)oc2c1C)CCC3 (stereo unspecified) | inactive
52 | COc1ccc(C2C(C(=O)OC3CCCCC3)=C(C)NC3=C2C(=O)CC(c2ccc(Cl)cc2)C3)cc1OC (stereo unspecified) | 77.5% (active)
53 | CC1=C(C(=O)OC2CCCCC2)C(c2cccc(O)c2)C2=C(CC(C)(C)CC2=O)N1 (stereo unspecified) | 20.5% (inactive)
54 | O=C(C1CCCN(S(=O)(=O)c2ccccc2)C1)N1CCCCC1 (stereo unspecified) | 7.6% (inactive)
55 | CC1(C)CC(=O)C(C(C2=C(O)CC(C)(C)CC2=O)c2cccc(O)c2O)C(=O)C1 (stereo unspecified) | 57% (inactive)
56 | COc1cc2c(C(=O)N(C)c3cccc(Cl)c3)cn(CC(C)C)c(=O)c2cc1OC | inactive
57 | COc1ccc(/C=C2/CCCC3=C2OC(N)=C(C#N)C3c2ccc(OC)c(OC)c2)cc1OC (stereo unspecified) | inactive
58 | COC(=O)C1C(=O)C2=C(CC1C)NC(C)=C(C(=O)OCCOC(C)C)C2c1ccc(OC)cc1 (stereo unspecified) | 76.1% (active)
59 | COc1ccc(N2C(=O)C3C4C=CC(C4)C3C2=O)cc1OC (stereo unspecified) | inactive
60 | CC1(C)C2([N+](=O)[O-])CN3CC1([N+](=O)[O-])CN(C2)C3C(O)C(O)C(O)C(O)CO (stereo unspecified) | inactive
61 | CC(C)CN(CC(C)C)S(=O)(=O)c1ccc(C(=O)Nc2cccc(-c3nc4ccccc4[nH]3)c2)cc1 | 4.7% (inactive)
62 | CCCc1cc2c(=O)c(-c3ccc(C(=O)OCC)o3)c(C(=O)OCC)oc2cc1OC(C)=O | 96% (active)
63 | O=c1oc2cc(O)ccc2c2c1CCCC2 | inactive
64 | O=C(O)C12CC3CC(C1)CC(n1cnc([N+](=O)[O-])n1)(C3)C2 | inactive
65 | O=C(CSc1c2c(nc3ccccc13)CCCC2)Nc1ccc2c(c1)OCCO2 | inactive
66 | CCc1cc(=O)oc2cc(OCC(=O)OC)c(Cl)cc12 | inactive
67 | CC(C)C(C(=O)O)N1C(=O)/C(=C2/C(=O)N(C)c3ccccc32)SC1=S (stereo unspecified) | 94.4% (active)
68 | CC1(C)CC(=O)C2=C(C1)Nc1[nH]n(-c3ccccc3)c(=O)c1C2c1ccccc1Cl (stereo unspecified) | 70.6% (active)
69 | Cc1sc2ncn(CC(=O)NCc3cccnc3)c(=O)c2c1S(=O)(=O)N1CCC(C)CC1 | inactive

Row | SMILES | inhibition
70 | Cc1ccc2nc3c(cc(C(=O)NCc4ccco4)c(=N)n3C3CCCC3)c(=O)n2c1 | inactive
71 | CC(C)CC(C(=O)OCC(=O)c1ccc(Cl)cc1)N1C(=O)c2ccccc2C1=O (stereo unspecified) | inactive
72 | COc1cc(C2C(C(=O)OC3CCCCC3)=C(C)NC3=C2C(=O)CC(c2ccc(Cl)cc2)C3)ccc1OC(C)=O (stereo unspecified) | 7% (inactive)
73 | CCOc1cc(C(C2=C(O)CC(C)(C)CC2=O)C2=C(O)CC(C)(C)CC2=O)ccc1OC(=O)c1cccc(OC)c1 | 80.2% (active)
74 | Cc1ccccc1C(=O)NC1(C(F)(F)F)C(=O)Nc2c1c(=O)[nH]c(=O)n2-c1ccc(F)cc1 (stereo unspecified) | 12.2% (inactive)
75 | CC1(C)CC(=O)C2=C(C1)Nc1[nH]n(-c3ccccc3)c(=O)c1C2c1ccc(F)cc1 (stereo unspecified) | 47.8% (inactive)
76 | CCOc1ccccc1C(=O)NC1(C(F)(F)F)C(=O)Nc2c1c(=O)[nH]c(=O)n2-c1ccccc1 (stereo unspecified) | 63.1% (inactive)
77 | CCOc1ccc(C2C(C(=O)OC(C)C)=C(C)NC3=C2C(=O)C(C(=O)OC)C(C)C3)cc1 (stereo unspecified) | 13.6% (inactive)
78 | CCCc1cc(-c2n[nH]c(C)c2-c2ccc(C(=O)OCC)o2)c(O)cc1O | 10.6% (inactive)
79 | CCOc1ccc(C2C3=C(CC(C)(C)CC3=O)Nc3[nH]n(-c4ccccc4)c(=O)c32)cc1 (stereo unspecified) | 76% (active)
80 | COc1cc(C2C(C(=O)OC3CCCCC3)=C(C)NC3=C2C(=O)CCC3)cc(Cl)c1O (stereo unspecified) | 24.3% (inactive)
81 | CCOc1ccc(CCNC(=O)c2cn(CC(C)C)c(=O)c3cc(OC)c(OC)cc23)cc1OCC | inactive
82 | CCOc1cc(C2C(C(=O)OC3CCCCCC3)=C(C)NC3=C2C(=O)CCC3)cc([N+](=O)[O-])c1O (stereo unspecified) | 66.4% (active)
83 | CCOc1cc2oc(C(F)(F)F)c(Oc3ccccc3)c(=O)c2cc1CC | 27.9% (inactive)
84 | CC(C)c1nnc(NC(=O)C(C(C)C)N2C(=O)c3ccccc3C2=O)s1 (stereo unspecified) | 36.6% (inactive)
85 | CNC(=O)C1CCC(CNS(=O)(=O)c2ccc(NC(C)=O)cc2)CC1 (stereo unspecified) | inactive
86 | CCCCN(C)Cc1c(O)ccc2c3c(c(=O)oc12)CCC3 | 9.8% (inactive)
87 | CCOC(=O)c1c(-c2ccc(F)cc2)csc1NC(=O)C1CCCCC1C(=O)O (stereo unspecified) | 35.1% (inactive)
88 | CCOc1ccc(C2C(C#N)=C(N)OC3=C2C(=O)CC(C)(C)C3)cc1 (stereo unspecified) | 15.2% (inactive)
89 | CCOC(=O)c1c(NC(=O)C2CCCCC2C(=O)O)sc2c1CCC(C(C)(C)C)C2 (stereo unspecified) | 71.7% (active)
90 | CC(C)(C)c1cc(NS(=O)(=O)c2ccc([N+](=O)[O-])cc2)cc(C(C)(C)C)c1O | 68% (active)
91 | COc1ccc(C(C2C(=O)CC(C)(C)CC2=O)C2C(=O)CC(C)(C)CC2=O)cc1COCC(F)(F)F | 34.1% (inactive)
